Laboratory results: PubChem BioAssay (Tox21)
Where “and” joins values, the source holds several entries; their conditions need not be identical. Equal entries are not always repeated. Inconclusive results are not listed. Calls of active or inactive are those of the source. The call rests on the fitted dose curve; in most records, active means well fitted curve in the direction sought with a large enough effect in the repeat runs; inconclusive means weak or mixed curves; inactive means no such curve, though single readings can be large; an effect the other way counts as inactive or inconclusive.

Tests used:
[1] = Caspase-3/7 induction in HepG2 cells by small molecules, qHTS assay (AID 1346978); further: nearly all actives have a fitted effect of over 15% in size
Summary of the method: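 Caspase-3/7 induction was measured by Caspase-Glo 3/7 luminescence (30 min, room temperature) after a 17 hr compound exposure of wild-type HepG2 cells seeded at 2,000 per well and pre-incubated 5 hr.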

[2] = Caspase-3/7 induction in CHO-K1 cells by small molecules, qHTS cell viability counter screen (AID 1346979); further: nearly all actives have a fitted effect of over 35% in size
Summary of the method: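 Cells (CHO-K1, wild type) are plated at 1,500 per well and incubated 5hr. Test compounds in DMSO are then pinned in, followed by 16hr at 37C and 5% CO2. Viability is read by CellTiter-Fluor fluorescence after 1hr.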

[3] = Caspase-3/7 induction in CHO-K1 cells by small molecules, qHTS assay (AID 1346980); further: nearly all actives have a fitted effect of over 15% in size
Summary of the method: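 Luminescent Caspase-Glo 3/7 read (30min, room temperature) quantified apoptosis induction. Cells were wild-type CHO-K1, treated with compound for 17hr at 37 C and 5% CO2.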

[4] = Caspase-3/7 induction in HepG2 cells by small molecules, qHTS cell viability counter screen (AID 1346981); further: series mostly up to about 92 µM; nearly all actives have a fitted effect of over 30% in size
Summary of the method: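 Wild-type HepG2 cells (2,000/well) were allowed to settle for 5 hr at 37 C, 5% CO2, then dosed with compounds in DMSO by pin transfer. After 16 hr at 37 C, CellTiter-Fluor was added and fluorescence read 1 hr later.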

[5] = target: Nuclear receptor subfamily 1 group I member 2 (Homo sapiens) (UniProt O75469); experiment: Human pregnane X receptor (PXR) small molecule agonists, qHTS assay (AID 1346982); further: nearly all actives have a fitted effect of over 35% in size; further: potency means the concentration at half of the fitted maximal effect
Sequence of Nuclear receptor subfamily 1 group I member 2 (Homo sapiens) (O75469 whole entry, looked up): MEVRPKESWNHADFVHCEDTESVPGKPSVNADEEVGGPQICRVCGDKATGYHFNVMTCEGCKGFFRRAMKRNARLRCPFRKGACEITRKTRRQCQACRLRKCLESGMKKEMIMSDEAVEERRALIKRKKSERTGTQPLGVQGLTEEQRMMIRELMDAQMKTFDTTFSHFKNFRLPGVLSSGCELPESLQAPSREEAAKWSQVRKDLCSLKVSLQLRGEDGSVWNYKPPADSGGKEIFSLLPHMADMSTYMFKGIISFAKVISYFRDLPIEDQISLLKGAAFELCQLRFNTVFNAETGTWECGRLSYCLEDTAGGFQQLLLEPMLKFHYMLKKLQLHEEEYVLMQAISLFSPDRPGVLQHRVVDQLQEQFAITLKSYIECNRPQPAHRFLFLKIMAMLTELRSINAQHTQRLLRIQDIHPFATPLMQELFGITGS
Summary of the method: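 PXR-Luc HepG2 cells (CYP3A4 promoter-driven luciferase) were seeded in medium with 5% charcoal-stripped FBS, left 5 hr at 37 C, then exposed to compounds in DMSO for 24 hr. Luminescence was read after ONE-Glo addition.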

[6] = target: Nuclear receptor subfamily 1 group I member 2 (Rattus norvegicus) (UniProt Q9R1A7); experiment: Rat pregnane X receptor (rPXR) activation by small molecules, qHTS assay (AID 1346983); conditions: rPXR luciferase reporter cells, One-Glo luminescence, 24 h; max activation: hits give high values; further: nearly all actives have a fitted effect of over 20% in size
Sequence of Nuclear receptor subfamily 1 group I member 2 (Rattus norvegicus) (Q9R1A7 whole entry, looked up): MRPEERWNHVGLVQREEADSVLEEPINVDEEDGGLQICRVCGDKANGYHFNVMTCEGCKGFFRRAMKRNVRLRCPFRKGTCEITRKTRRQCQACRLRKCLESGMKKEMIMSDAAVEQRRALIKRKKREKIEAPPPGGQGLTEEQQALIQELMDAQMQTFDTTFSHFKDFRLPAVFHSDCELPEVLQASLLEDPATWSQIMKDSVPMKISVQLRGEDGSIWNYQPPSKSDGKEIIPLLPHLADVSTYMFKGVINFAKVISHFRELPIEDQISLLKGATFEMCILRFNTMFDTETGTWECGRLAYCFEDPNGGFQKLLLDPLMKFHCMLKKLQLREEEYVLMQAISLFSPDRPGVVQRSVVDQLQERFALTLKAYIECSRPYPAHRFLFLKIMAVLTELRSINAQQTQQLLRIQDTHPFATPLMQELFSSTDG
Summary of the method: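 Luminescent readout (One-Glo luciferase, 30 min room temperature) followed 24 hr compound treatment at 37 C of rPXR cells plated 2,000 per well and preincubated 5hr; qHTS format with compounds delivered in DMSO.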

[7] = target: Nuclear receptor subfamily 1 group I member 2 (Homo sapiens) (UniProt O75469); experiment: CYP3A4 induction through human pregnane X receptor (PXR) by small molecules, qHTS assay (AID 1346984); further: nearly all actives have a fitted effect of over 40% in size
Summary of the method: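 DPX-2 cells (HepG2 co-transfected with PXR and CYP3A4 promoter-luciferase) treated with compounds 24 h at 37C; luciferin-IPA CYP3A4 substrate 3uM final added for 3 h, then One-Glo; luminescence read. qHTS format.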

[8] = target: Nuclear receptor subfamily 1 group I member 2 (Homo sapiens) (UniProt O75469); experiment: Human pregnane X receptor (PXR) activation by small molecules, qHTS assay (AID 1346985); further: nearly all actives have a fitted effect of over 40% in size
Summary of the method: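 DPX-2 cells (HepG2 co-transfected with a PXR response element and a CYP3A4-promoter luciferase construct) were seeded at 2,000 per well, rested 5 hr at 37C, then exposed to DMSO-dissolved compounds for 24 hr. Activation was read as luciferase luminescence.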

[9] = target: Cytochrome P450 2C19 (Homo sapiens) (UniProt P33261); experiment: Cytochrome P450 Family 2 Subfamily C Member 19 (CYP2C19) small molecule antagonists: luciferase reporter qHTS assay (AID 1671197); further: nearly all actives have a fitted effect of over 65% in size; further: potency means the concentration at half of the fitted maximal effect
Sequence of Cytochrome P450 2C19 (Homo sapiens) (P33261 whole entry, looked up): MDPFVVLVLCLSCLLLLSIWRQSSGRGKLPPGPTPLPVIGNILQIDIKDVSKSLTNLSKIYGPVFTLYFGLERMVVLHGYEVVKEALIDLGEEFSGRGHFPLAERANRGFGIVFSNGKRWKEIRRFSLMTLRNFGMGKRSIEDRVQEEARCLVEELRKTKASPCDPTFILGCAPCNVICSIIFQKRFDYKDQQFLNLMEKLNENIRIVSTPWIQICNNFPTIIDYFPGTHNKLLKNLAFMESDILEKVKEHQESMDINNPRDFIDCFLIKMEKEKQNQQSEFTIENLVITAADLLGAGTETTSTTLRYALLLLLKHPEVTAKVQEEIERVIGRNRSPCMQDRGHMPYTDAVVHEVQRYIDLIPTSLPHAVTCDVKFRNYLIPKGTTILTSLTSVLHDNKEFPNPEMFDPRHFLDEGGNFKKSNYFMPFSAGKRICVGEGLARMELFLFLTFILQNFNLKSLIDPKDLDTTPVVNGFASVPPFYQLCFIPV
Summary of the method: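 Inhibition of CYP2C19 was scored from loss of luminescence in a P450-Glo proluciferin substrate assay, NADPH-started and run 1 h at 37C, with ketoconazole as positive control.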

[10] = target: Cytochrome P450 2C9 (Homo sapiens) (UniProt P11712); experiment: Cytochrome P450 Family 2 Subfamily C Member 9 (CYP2C9) small molecule antagonists: luciferase reporter qHTS assay (AID 1671198); further: nearly all actives have a fitted effect of over 50% in size; further: potency means the concentration at half of the fitted maximal effect
Sequence of Cytochrome P450 2C9 (Homo sapiens) (P11712 whole entry, looked up): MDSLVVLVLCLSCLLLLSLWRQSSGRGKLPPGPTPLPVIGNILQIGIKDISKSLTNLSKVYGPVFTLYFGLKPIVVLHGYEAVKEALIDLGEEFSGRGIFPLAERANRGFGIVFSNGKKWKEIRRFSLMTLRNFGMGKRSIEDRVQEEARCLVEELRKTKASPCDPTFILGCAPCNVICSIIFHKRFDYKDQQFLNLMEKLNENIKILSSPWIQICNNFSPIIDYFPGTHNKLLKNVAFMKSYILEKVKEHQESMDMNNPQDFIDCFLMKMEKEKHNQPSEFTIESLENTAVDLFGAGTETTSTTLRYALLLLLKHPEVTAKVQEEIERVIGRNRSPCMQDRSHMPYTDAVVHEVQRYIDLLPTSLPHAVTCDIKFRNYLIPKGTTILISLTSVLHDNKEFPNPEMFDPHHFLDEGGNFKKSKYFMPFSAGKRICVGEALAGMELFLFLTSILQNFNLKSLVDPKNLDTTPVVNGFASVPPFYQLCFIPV
Summary of the method: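 Enzyme-substrate mix preincubated with compound 10 min at room temperature; reaction started with NADPH regeneration solution, 1 h 37C. Luminescent luciferin product read after 20 min detection reagent.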

[11] = target: Cytochrome P450 1A2 (Homo sapiens) (UniProt P05177); experiment: Cytochrome P450 Family 1 Subfamily A Member 2 (CYP1A2) small molecule antagonists: luciferase reporter qHTS assay (AID 1671199); further: nearly all actives have a fitted effect of over 50% in size; further: potency means the concentration at half of the fitted maximal effect
Sequence of Cytochrome P450 1A2 (Homo sapiens) (P05177 whole entry, looked up): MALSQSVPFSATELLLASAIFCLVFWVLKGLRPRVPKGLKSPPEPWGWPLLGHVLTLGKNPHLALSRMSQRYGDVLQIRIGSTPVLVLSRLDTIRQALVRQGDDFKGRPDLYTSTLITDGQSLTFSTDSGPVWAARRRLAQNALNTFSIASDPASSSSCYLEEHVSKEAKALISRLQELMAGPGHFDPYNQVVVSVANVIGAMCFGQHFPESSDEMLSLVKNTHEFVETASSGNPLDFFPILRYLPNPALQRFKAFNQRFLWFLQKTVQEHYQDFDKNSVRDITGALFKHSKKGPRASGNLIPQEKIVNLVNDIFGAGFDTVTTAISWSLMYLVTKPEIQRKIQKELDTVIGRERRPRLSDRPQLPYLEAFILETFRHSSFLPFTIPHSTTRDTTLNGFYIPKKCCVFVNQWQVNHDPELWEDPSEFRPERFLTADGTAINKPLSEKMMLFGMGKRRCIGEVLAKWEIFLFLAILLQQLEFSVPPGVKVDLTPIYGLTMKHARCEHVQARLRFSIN
Summary of the method: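 Human CYP1A2 activity measured with a P450-Glo proluciferin substrate; compounds in DMSO preincubated 10 min at room temperature with enzyme-substrate mix, then NADPH regeneration system added for 1 h. Luciferin detection reagent, 20 min, luminescence read.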

[12] = target: Voltage-gated inwardly rectifying potassium channel KCNH2 (Homo sapiens) (UniProt Q12809); experiment: Human Ether-a-go-go-Related Gene (hERG) channel small molecule antagonists: fluorescence cell-based qHTS assay (AID 1671200); further: nearly all actives have a fitted effect of over 50% in size; further: potency means the concentration at half of the fitted maximal effect
Sequence of Voltage-gated inwardly rectifying potassium channel KCNH2 (Homo sapiens) (Q12809 whole entry, looked up): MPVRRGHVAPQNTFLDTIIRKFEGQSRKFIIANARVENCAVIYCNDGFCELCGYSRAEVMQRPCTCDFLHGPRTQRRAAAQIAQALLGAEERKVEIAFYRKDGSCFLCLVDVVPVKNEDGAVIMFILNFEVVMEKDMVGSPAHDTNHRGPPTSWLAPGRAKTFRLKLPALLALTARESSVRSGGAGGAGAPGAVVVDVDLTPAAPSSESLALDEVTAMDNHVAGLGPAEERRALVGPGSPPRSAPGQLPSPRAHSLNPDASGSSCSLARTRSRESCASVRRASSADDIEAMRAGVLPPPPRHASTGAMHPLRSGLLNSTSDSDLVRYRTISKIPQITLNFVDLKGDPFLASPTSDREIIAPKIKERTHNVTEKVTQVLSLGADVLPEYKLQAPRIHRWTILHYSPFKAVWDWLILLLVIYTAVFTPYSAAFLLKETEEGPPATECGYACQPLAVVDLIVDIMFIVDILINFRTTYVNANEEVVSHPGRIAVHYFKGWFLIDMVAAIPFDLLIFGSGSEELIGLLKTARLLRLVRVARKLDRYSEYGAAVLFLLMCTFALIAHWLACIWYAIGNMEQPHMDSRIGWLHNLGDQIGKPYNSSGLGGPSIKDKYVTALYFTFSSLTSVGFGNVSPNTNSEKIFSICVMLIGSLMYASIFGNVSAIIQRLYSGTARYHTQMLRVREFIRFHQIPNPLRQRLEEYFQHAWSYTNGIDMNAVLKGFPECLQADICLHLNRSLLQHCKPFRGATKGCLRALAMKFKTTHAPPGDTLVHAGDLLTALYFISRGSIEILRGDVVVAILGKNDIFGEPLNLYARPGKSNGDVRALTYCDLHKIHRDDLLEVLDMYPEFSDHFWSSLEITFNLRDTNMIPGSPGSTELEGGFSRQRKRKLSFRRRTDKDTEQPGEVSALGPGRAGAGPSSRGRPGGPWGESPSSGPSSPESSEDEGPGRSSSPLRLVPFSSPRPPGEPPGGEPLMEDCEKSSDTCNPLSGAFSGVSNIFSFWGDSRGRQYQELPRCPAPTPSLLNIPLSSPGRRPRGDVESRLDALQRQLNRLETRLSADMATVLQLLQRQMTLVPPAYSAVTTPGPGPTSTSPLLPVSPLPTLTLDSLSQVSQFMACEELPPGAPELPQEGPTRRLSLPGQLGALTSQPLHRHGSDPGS
Summary of the method: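 Channel function was assessed by thallium flux. Cells seeded the previous day and kept at 37 C took up FluxOR II dye over 1 h in the dark at room temperature, then sat another 10 min before stimulation.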

[13] = target: Cytochrome P450 3A4 (Homo sapiens) (UniProt P08684); experiment: Cytochrome P450 Family 3 Subfamily A Member 4 (CYP3A4) small molecule antagonists: luciferase reporter qHTS assay (AID 1671201); further: nearly all actives have a fitted effect of over 50% in size; further: potency means the concentration at half of the fitted maximal effect
Sequence of Cytochrome P450 3A4 (Homo sapiens) (P08684 whole entry, looked up): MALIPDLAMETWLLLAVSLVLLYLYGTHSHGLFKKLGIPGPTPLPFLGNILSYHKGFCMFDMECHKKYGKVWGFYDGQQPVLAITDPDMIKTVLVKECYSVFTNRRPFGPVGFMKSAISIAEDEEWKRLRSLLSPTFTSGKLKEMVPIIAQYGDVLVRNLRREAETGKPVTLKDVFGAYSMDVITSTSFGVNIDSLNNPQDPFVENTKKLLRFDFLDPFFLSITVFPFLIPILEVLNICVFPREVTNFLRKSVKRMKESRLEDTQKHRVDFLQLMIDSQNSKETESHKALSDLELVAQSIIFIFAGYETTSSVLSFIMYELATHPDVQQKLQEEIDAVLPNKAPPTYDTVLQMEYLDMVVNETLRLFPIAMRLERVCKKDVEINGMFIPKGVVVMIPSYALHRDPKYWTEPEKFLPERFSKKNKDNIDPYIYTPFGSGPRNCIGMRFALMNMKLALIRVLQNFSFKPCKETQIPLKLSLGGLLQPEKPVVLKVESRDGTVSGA
Summary of the method: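 Compounds in DMSO were pin-transferred onto CYP3A4 enzyme-substrate mix and held 10 min at room temperature. NADPH regenerating solution started the reaction for 1 h; luciferin detection reagent stopped it, and luminescence was read after 20 min.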

[14] = target: Cytochrome P450 2D6 (Homo sapiens) (UniProt P10635); experiment: Cytochrome P450 Family 2 Subfamily D Member 6 (CYP2D6) small molecule antagonists: luciferase reporter qHTS assay (AID 1671196); further: nearly all actives have a fitted effect of over 50% in size; further: potency means the concentration at half of the fitted maximal effect
Sequence of Cytochrome P450 2D6 (Homo sapiens) (P10635 whole entry, looked up): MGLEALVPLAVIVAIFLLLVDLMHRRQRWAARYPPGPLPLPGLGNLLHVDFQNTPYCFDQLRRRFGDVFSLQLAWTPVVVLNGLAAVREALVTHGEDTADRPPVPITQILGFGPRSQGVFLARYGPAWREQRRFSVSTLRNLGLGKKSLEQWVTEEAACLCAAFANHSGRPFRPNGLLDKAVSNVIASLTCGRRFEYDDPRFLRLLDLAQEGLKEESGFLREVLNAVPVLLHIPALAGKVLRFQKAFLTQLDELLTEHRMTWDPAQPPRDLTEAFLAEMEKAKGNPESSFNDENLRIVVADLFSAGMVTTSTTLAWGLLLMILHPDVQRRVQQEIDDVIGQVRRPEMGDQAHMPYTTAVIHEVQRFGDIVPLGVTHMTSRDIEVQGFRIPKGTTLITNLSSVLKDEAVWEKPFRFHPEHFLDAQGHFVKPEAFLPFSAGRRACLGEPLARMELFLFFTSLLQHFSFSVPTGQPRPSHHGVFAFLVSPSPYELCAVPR
Summary of the method: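 CYP2D6 enzyme–substrate mix was held with compound for 10 min at room temperature, then NADPH regeneration solution was added and the reaction ran 1 h at room temperature. Luciferin product was detected by luminescence after 20 min with detection reagent.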
On the % scale 0 is the no-effect control and ±100 the full control effect.

O=C1CC[C@@H](C(=O)O)N1
inactive: Potency [1] | Potency [2] | outcome [3] | Potency [4] | Potency [5] | max activation [6] -5.25% | Potency [7] | Potency [8] | Potency [9] | Potency [10] | Potency [11] | Potency [12] | Potency [13]

O=C(Nc1ccc(C(=O)O)c(O)c1)c1ccccc1
active: Potency [14] 15.5 µM
inactive: Potency [1] | Potency [2] | outcome [3] | Potency [4] | Potency [5] | max activation [6] -2.23% | Potency [7] | Potency [8] | Potency [11] | Potency [12]

O=C(O)CNC(=O)c1ccccc1I
inactive: Potency [1] | Potency [2] | outcome [3] | Potency [4] | Potency [5] | max activation [6] 0.066% | Potency [7] | Potency [8] | Potency [14] | Potency [10] | Potency [12]

CCCCC[C@H](O)/C=C/[C@H]1[C@H](O)CC(=O)[C@@H]1C/C=C\CCCC(=O)O
inactive: Potency [1] | Potency [2] | outcome [3] | Potency [4] | Potency [5] | max activation [6] -0.864% | Potency [7] | Potency [8] | Potency [14] | Potency [9] | Potency [10] | Potency [11] | Potency [12] | Potency [13]

CS(=O)(=O)c1ccc([C@@H](C[C@H]2CCC(=O)C2)C(=O)Nc2cnccn2)cc1Cl
inactive: Potency [1] | Potency [2] | outcome [3] | Potency [4] | Potency [5]

CC(=O)N[C@@H](Cc1ccc(O)cc1)C(=O)O
inactive: Potency [1] | Potency [2] | outcome [3] | Potency [4] | Potency [5] | max activation [6] -1.6% | Potency [7] | Potency [8] | Potency [14] | Potency [9] | Potency [10] | Potency [11] | Potency [12] | Potency [13]

COc1ccc(-c2cc(C(F)F)nn2-c2ccc(S(N)(=O)=O)cc2)cc1F
inactive: Potency [1] | Potency [2] | outcome [3] | Potency [4] | max activation [6] -1.2% | Potency [7] | Potency [8] | Potency [11]
active: Potency [5] 15 µM | Potency [14] 8.71 µM | Potency [10] 8.71 µM

CNC1CCCN(c2c(F)cc3c(=O)c(C(=O)O)cn(C4CC4)c3c2OC)C1 (configuration not stated)
inactive: Potency [1] | Potency [2] | outcome [3] | Potency [4] | Potency [5] | max activation [6] -1.63% | Potency [7] | Potency [8] | Potency [14] | Potency [9] | Potency [11] | Potency [13]

CCN(CC)CCOC(=O)C(c1ccccc1)c1ccccc1
active: Potency [14] 2.75 µM | Potency [9] 21.9 µM | Potency [11] 15.5 µM | Potency [12] 2.68 µM
inactive: Potency [1] | Potency [2] | outcome [3] | Potency [4] | Potency [5] | max activation [6] 0.131% | Potency [7] | Potency [8] | Potency [13]

O=C(O)c1cccc(C[C@@H]2COc3ccc(OCc4nc5cc(F)ccc5s4)cc3[C@@H]2O)c1
inactive: Potency [1] | Potency [2] | outcome [3] | Potency [4] | Potency [5] | Potency [14] | Potency [9]
active: Potency [10] 40 µM | Potency [11] 31.8 µM

ClC1=C(Cl)C1(Cl)Cl
inactive: Potency [1] | Potency [2] | outcome [3] | Potency [4] | Potency [5] | Potency [14] | Potency [9] | Potency [10] | Potency [11] | Potency [12]

COc1ccc(C(=O)NCc2ccc(OCCN(C)C)cc2)cc1OC
inactive: Potency [1] | Potency [2] | outcome [3] | Potency [4] | Potency [5] | max activation [6] -0.841% | Potency [7] | Potency [8] | Potency [14] | Potency [9] | Potency [10] | Potency [11] | Potency [12]

CC(C)Cc1ccc(CC(=O)O)cc1
inactive: Potency [1] | Potency [2] | outcome [3] | Potency [4] | Potency [5] | max activation [6] -5.33% | Potency [7] | Potency [8] | Potency [9] | Potency [11] | Potency [12] | Potency [13]

Cc1cn([C@H]2C[C@H](F)[C@@H](CO)O2)c(=O)[nH]c1=O
inactive: Potency [1] | Potency [2] | outcome [3] | Potency [4] | Potency [5] | max activation [6] -7.91% | Potency [7] | Potency [8] | Potency [9] | Potency [10] | Potency [13]

O=c1[nH]c2cc(C(F)(F)F)c(N3CCOCC3)cc2n(CP(=O)(O)O)c1=O
inactive: Potency [1] | Potency [2] | outcome [3] | Potency [4] | Potency [5] | max activation [6] -2.81% | Potency [7] | Potency [8] | Potency [14] | Potency [9] | Potency [10] | Potency [11] | Potency [12] | Potency [13]

COc1ccc(CCN(C)CCCN2CCc3cc(OC)c(OC)cc3CC2=O)cc1OC
inactive: Potency [1] | Potency [2] | outcome [3] | Potency [4] | Potency [5] | max activation [6] 3.44% | Potency [7] | Potency [8] | Potency [14] | Potency [9] | Potency [10] | Potency [11] | Potency [13]

CC[C@H]1OC(=O)[C@H](C)[C@@H](O[C@H]2C[C@@](C)(OC)[C@@H](O)[C@H](C)O2)[C@H](C)[C@@H](O[C@@H]2O[C@H](C)C[C@H](N(C)C)[C@H]2O)[C@](C)(O)C[C@@H](C)C(=O)[C@H](C)[C@@H](O)[C@]1(C)O
inactive: Potency [1] | Potency [2] | outcome [3] | Potency [4] | Potency [5] | max activation [6] -0.703% and -0.253% | Potency [7] | Potency [8] | Potency [14] | Potency [9] | Potency [11]
active: Potency [13] 3.45 µM

Cc1ccc(N(CC2=NCCN2)c2cccc(O)c2)cc1
inactive: Potency [1] | Potency [2] | outcome [3] | Potency [4] | Potency [5] | Potency [10] | Potency [11]
active: Potency [14] 0.776 µM | Potency [9] 17.4 µM
